Assay [1] is described as follows: qHTS Assay for Identifying Gametocytocidal Compounds (AID 743244).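 Further: on the % scale 0 is the no-effect control and ±100 the full control effect; actives lower the fluorescent signal which means gametocytes are killed.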 Conditions: P. falciparum 3D7 stage III-V gametocytes, alamarBlue, 72 h; max response: hits give low values. Summed up: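 Viability read-out was resazurin reduction (alamarBlue, 24 h) measured at Ex 525/Em 598 nm. Beforehand, late-stage (III-V) 3D7 P. falciparum gametocytes at 20,000 cells/well were incubated with compound 72 h at 37C under 5% CO2.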
(In qHTS, concentration-response curves come from the screen itself.)

A short description of assay [2]: Natriuretic polypeptide receptor (hNpr1) antagonism - Pilot counterscreen GloSensor control cell line (AID 1347045; calls by dose curve; further: series mostly up to about 38 µM; on the % scale 0 is the no-effect control and ±100 the full control effect). An outline of the steps:
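HEK293 cells carrying the GloSensor cGMP sensor (GIP/pGS-40F) were loaded with 2% GloSensor reagent for 2 h, exposed to compounds for 30 min, and then stimulated with 50 uM sodium nitroprusside for 20 min at room temperature.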
In general terms: A counterscreen serves to expose hits that act by an unwanted route or on another target.

The nature of assay [3]: NS1 protein of Zika virus - qHTS assay to identify small molecule inhibitors in human HEK 293 cells (AID 1347053).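 Further: series mostly up to about 46 µM; plate controls were infected untreated cells for no effect and uninfected cells for full effect; nearly all actives have a fitted effect of over 55% in size.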 Summed up: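 HEK 293 cells, seeded 20 h at 37 C, were pretreated with compound 1 h, then infected with ZIKV MR766 (MOI = 0.5) for 24 h. NS1 was read by TR-FRET with two anti-NS1 antibodies, normalized to uninfected and infected wells.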
Assay [4] has as its target T1, Tyrosine-protein phosphatase non-receptor type substrate 1 (Homo sapiens) + Leukocyte surface antigen CD47 (Homo sapiens) (UniProt P78324+Q08722). As to the kind of experiment: CD47-SIRPalpha protein protein interaction - LANCE assay qHTS validation (AID 1347057; active means well fitted curve in the direction sought with a large enough effect in the signal ratio, with a control signal flat, not every such curve was filed as active; the % refers to the signal ratio; further: series mostly up to about 38 µM; 0% is about no effect). Summed up: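 First, His-tagged CD47 and Eu-labelled anti-His antibody met the compound for 30 min; next, site-specifically biotinylated SIRPalpha was added for 30 min; finally streptavidin-APC was added before reading the TR-FRET ratio.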

In assay [5] the target is T1, Tyrosine-protein phosphatase non-receptor type substrate 1 (Homo sapiens) + Leukocyte surface antigen CD47 (Homo sapiens). Description: CD47-SIRPalpha protein protein interaction - HTRF assay qHTS validation (AID 1347058; active means well fitted curve in the direction sought with a large enough effect in the signal ratio, not every such curve was filed as active; the % refers to the signal ratio;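 further: recombinant soluble extracellular CD47 with His tag and biotinylated SIRPalpha domains; series mostly up to about 38 µM; 0% is about no effect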). An outline of the steps:
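TR-FRET read (Ch1/Ch2 ratio) of soluble extracellular CD47 and Avi-biotinylated SIRPalpha domains in PBS pH 7.4 with 0.05% IGEPAL; 7-point compound titration. Sequential 30 min room-temperature steps; non-biotinylated SIRPalpha as control inhibitor.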
A general note: TR-FRET usually uses a lanthanide donor and a delayed reading to cut background.

Assay [6] shares this target. As to the kind of experiment: CD47-SIRPalpha protein protein interaction - Alpha assay qHTS validation (AID 1347059).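 Further: bead proximity luminescence from CD47 binding SIRPalpha after compound preincubation with SIRPalpha; on the % scale 0 is the no-effect control and ±100 the full control effect.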 Summed up: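 Binding is measured by AlphaScreen proximity: Ni-NTA acceptor beads capture His-CD47, streptavidin donor beads capture biotin-SIRPalpha. Each of three additions (SIRPalpha with compound, CD47, beads) incubates 30 min at room temperature protected from light.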

Assay [7] has as its target Parathyroid hormone/parathyroid hormone-related peptide receptor (Homo sapiens) (UniProt Q03431). Description: qHTS for PTHR1 Agonists: Optimization Screen against the NCGC LOPAC library (AID 1347079).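 Further: GloSensor cAMP luminescence in HEK-293 GP2 cells expressing human PTHR1 with IBMX; 0% is about no effect.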 An outline of the steps:
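Compounds were tested across a qHTS titration. PTHR1-expressing GP2 cells report cAMP rises via GloSensor luminescence after 1 hr compound exposure at 37C with IBMX present.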

For assay [8], the system named is Zika virus NS2B-NS3 protease. As to the kind of experiment: Primary screen GU AMC qHTS for Zika virus inhibitors (AID 1347154).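 Further: 0% = no-inhibitor control and -100% = no-enzyme control; nearly all actives have a fitted effect of over 70% in size.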 Summed up:
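Fluorogenic AMC-substrate cleavage by noncovalent NS2B-NS3 protease complex (25 nM, pH 8.0 Tris buffer with Tween 20) followed for 15 minutes at room temperature (~20% conversion). Percent inhibition from ex340/em450 signal change, fitted by 4-parameter Hill equation.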

Assay [9] can be described thus: qHTS to identify inhibitors of the type 1 interferon - major histocompatibility complex class I in skeletal muscle: primary screen against the NCATS LOPAC collection (AID 1347405).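 Further: lytic HiBiT luminescence reporting HLA-B protein level; on the % scale 0 is the no-effect control and ±100 the full control effect.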 Summed up: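 Immortalized human C25cl48 myoblasts with HiBiT knocked into endogenous HLA-B*08:01 were stimulated with 4.0 ng/ml IFN-beta and given compounds in a 7-point, 1:4.3 titration from 46 uM final; after 24 hrs, lytic HiBiT luminescence was read.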

Assay [10] can be described thus: qHTS for inhibitors of adenylyl cyclases using a fission yeast platform: a pilot screen against the NCATS LOPAC library (AID 1347410).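 Further: plate controls were DMSO vehicle for no effect and DPI positive control for full effect.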 Summed up: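 S. pombe CHP2027 (AC9-GNAS-PDE4D2) carrying a PKA-repressed fbp1-GFP reporter was exposed to LOPAC compounds (final up to 57 µM) for 18 h at 30C in the dark, in EMM with histidine, lysine and uracil; GFP gain-of-signal read by laser scanning cytometry.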

Assay [11] is described as follows: Validation qHTS assay for inhibitors of Activation Induced Cytidine Deaminase (AID): UDG Counterscreen signal (AID 1347427). Further: 0% is about no effect. Summed up: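 Counterscreen read of UDG activity (2 U/mL, 4/3x) in the FRET deamination format with AID (1 uM, 4/3x), DJC20/DJC23 substrates (250 nM, 4x), 4 h at room temperature. NaOH stop, fluorescence at 560 ex/665 em.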
Assay [12] concerns the target Single-stranded DNA cytosine deaminase (Homo sapiens) (UniProt Q9GZX7). Description: Validation qHTS assay for inhibitors of Activation Induced Cytidine Deaminase (AID): AID signal (AID 1347429). Further: on the % scale 0 is the no-effect control and ±100 the full control effect. Summed up: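 AID and UDG were combined and compounds added at final up to 114 uM, then DJC20/DJC23 FRET substrate was added for 4 hr at room temperature. NaOH was then added for 30 min before fluorescence was read at 540/590 nm.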

A short description of assay [13]: Primary qHTS for inhibitors of La Crosse Virus (LACV) - induced cell death in SH-SY5Y cells (AID 1508616).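 Further: top concentration of the series differs between compounds; 0% = infected DMSO wells and 100% = uninfected DMSO wells; higher means more rescue of cells from virus-induced death.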 Summed up:
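Luminescent ATP readout (ATPLite 1step, 5 min room temperature) measured rescue from LACV-induced death after 6 days of infection at 0.01 MOI; normalized to infected DMSO wells and uninfected DMSO wells.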

In assay [14] the target is Calcium and integrin-binding protein 1 (Homo sapiens) (UniProt Q99828). As to the kind of experiment: Validation qHTS for Identification of Calcium Integrin Binding protein 1 (CIB1) Competitor (AID 1508618). Further: on the % scale 0 is the no-effect control and ±100 the full control effect. Summed up: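 CIB1-GST (1 uM final) in 5 mM HEPES pH 7.4, 125 mM NaCl, 5 mM CaCl2, 0.01% Tween20 was preincubated 15 min at room temperature with compound (up to 114 uM), then FITC-alphaIIb peptide (100 nM) added for 15 min; fluorescence polarization read.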
Chain of Calcium and integrin-binding protein 1 (Homo sapiens) (Q99828 whole entry, looked up): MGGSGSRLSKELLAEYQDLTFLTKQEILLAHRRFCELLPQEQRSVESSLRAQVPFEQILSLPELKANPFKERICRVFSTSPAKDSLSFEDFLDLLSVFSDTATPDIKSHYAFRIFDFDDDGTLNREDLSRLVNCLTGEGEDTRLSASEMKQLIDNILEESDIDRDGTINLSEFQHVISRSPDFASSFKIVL

Assay [15] can be described thus: Primary qHTS for small molecule stabilizers of the endoplasmic reticulum resident proteome: Secreted ER Calcium Modulated Protein (SERCaMP) assay (AID 1508630). Further: on the % scale 0 is the no-effect control and ±100 the full control effect. An outline of the steps: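 GLuc-SERCaMP-expressing SH-SY5Y cells, pretreated 16 h with compound, are challenged with thapsigargin to empty ER calcium stores; after 4 h, coelenterazine is added directly to the medium and luminescence is imaged.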

Assay [16] deals with N-terminal Xaa-Pro-Lys N-methyltransferase 1 (Homo sapiens) (UniProt Q9BV86). Description: Confirmatory qHTS for Inhibitors of N-terminal methyltransferase 1 (NTMT1): MTaseGlo Assay (AID 1645874). Further: potency means the concentration at half of the fitted maximal effect; nearly all actives have a fitted effect of over 65% in size. An outline of the steps:
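Luminescent MTase-Glo read-out of SAH. 125 nM NTMT1, 100 uM SAM, 1 uM SPKRIA substrate, 30 min RT reaction after 15 min compound preincubation. Normalized to no-enzyme and DMSO controls; Hill fit.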

For assay [17], the target named is Metallo-beta-lactamase type 2 (Klebsiella pneumoniae) (UniProt C7C422). As to the kind of experiment: qHTS to identify inhibitors of the New Delhi Metallo-beta-lactamase (NDM): assay validation screen against the NCATS LOPAC Collection (AID 1794843). An outline of the steps: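 NDM-1 at 2 nM final in 50 mM HEPES pH 7.0 with 1 uM ZnSO4 and 0.01% Tween20 was preincubated with library compounds in DMSO. Nitrocefin (50 uM stock) was then added, and absorbance at 485 nm was read at the kinetic plateau.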
Chain of Metallo-beta-lactamase type 2 (Klebsiella pneumoniae) (C7C422 whole entry, looked up): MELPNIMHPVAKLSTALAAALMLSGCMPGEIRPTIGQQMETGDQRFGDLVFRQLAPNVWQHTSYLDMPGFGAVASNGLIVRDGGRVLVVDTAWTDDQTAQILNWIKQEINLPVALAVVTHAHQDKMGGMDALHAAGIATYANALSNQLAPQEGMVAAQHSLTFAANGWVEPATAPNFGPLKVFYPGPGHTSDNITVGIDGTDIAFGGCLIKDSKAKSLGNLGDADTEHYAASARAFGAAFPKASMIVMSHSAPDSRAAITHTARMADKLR

For assay [18], the target named is Glutathione peroxidase 1 (Homo sapiens) (UniProt P07203). As to the kind of experiment: Primary qHTS Assay for Inhibitors of Recombinant Selenoprotein Glutathione Peroxidase 1 (GPX1) (AID 1845191). Further: nearly all actives have a fitted effect of over 65% in size. Summed up: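 10 nM GPX1 + cpd, 30 min RT; start w/ 1 mM GSH, 0.5 mM cumene hydroperoxide, 0.5 mM NADPH, 100 nM GR, 0.01% BSA; buffer 50 mM Tris-HCl pH 7.5, 2 mM EDTA, 150 mM NaCl; Fl 340/450, 0 & 15 min.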
Chain of Glutathione peroxidase 1 (Homo sapiens) (P07203 whole entry, looked up): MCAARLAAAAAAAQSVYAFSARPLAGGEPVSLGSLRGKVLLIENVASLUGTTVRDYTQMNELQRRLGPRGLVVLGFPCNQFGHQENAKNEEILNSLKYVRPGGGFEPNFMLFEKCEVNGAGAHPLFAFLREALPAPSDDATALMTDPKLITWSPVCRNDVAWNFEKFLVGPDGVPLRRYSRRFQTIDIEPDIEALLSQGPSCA

The target in assay [19] is Phospholipid hydroperoxide glutathione peroxidase GPX4 (Homo sapiens) (UniProt P36969). As to the kind of experiment: Primary qHTS Assay for Inhibitors of Recombinant Selenoprotein Glutathione Peroxidase 4 (GPX4) (AID 1845192). Further: nearly all actives have a fitted effect of over 65% in size. Conditions: outcome: dose series up to 50 µM unless noted. An outline of the steps:
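NADPH consumption, followed by fluorescence at 340/450 nm between 0 and 15 min, reports GPX4 activity via coupled glutathione reductase (100 nM). Enzyme 200 nM was pre-exposed to compound 30 min; 0.5 mM cumene hydroperoxide and 1 mM GSH served as substrates.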

Structures are written as SMILES. Values without a mark were called inactive. Records with an inconclusive call do not appear. Active and inactive are the calls of the source. Unless noted, the call rests on the fitted dose curve; in most records, active means well fitted curve in the direction sought with a large enough effect; inconclusive means small, poorly fitted or top-dose-only effect, or another doubt; inactive means no such curve, though single readings can be large; an effect the other way counts as inactive or inconclusive.

T1 sequence (P78324 whole entry, looked up): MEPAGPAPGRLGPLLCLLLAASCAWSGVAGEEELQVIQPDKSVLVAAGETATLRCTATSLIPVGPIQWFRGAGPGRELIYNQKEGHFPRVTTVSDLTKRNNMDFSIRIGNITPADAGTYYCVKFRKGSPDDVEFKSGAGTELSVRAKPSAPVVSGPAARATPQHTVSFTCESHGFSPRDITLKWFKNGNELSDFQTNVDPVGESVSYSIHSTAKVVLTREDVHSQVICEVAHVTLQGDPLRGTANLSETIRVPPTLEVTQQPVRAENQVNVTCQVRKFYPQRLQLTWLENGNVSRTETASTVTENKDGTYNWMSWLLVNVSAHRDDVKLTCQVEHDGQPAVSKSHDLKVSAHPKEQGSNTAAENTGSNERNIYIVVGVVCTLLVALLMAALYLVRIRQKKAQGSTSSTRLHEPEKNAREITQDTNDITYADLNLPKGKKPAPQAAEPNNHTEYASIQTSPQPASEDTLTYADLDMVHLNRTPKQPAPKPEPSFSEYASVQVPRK
T1 sequence (Q08722 whole entry, looked up): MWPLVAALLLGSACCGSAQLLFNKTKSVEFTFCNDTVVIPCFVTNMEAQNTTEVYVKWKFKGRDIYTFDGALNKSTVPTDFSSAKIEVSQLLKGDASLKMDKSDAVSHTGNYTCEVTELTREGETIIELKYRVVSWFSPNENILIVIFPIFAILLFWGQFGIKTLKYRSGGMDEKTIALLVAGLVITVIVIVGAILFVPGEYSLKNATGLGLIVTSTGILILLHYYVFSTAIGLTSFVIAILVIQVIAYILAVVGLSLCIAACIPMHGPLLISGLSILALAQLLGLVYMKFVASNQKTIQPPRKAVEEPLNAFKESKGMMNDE
Chain of Single-stranded DNA cytosine deaminase (Homo sapiens) (Q9GZX7 whole entry, looked up): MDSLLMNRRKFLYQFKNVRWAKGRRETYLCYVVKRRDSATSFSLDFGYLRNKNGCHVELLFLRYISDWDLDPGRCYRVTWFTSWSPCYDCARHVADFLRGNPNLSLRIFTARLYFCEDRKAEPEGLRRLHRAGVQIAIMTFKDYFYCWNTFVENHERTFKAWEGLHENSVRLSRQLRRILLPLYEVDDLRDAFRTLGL
Chain of N-terminal Xaa-Pro-Lys N-methyltransferase 1 (Homo sapiens) (Q9BV86 whole entry, looked up): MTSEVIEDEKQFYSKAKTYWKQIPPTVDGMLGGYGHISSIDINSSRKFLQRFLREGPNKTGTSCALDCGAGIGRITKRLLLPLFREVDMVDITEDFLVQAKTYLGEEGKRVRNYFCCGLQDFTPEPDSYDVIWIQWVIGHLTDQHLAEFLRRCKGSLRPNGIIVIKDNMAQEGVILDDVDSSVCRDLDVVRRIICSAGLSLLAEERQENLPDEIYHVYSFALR
Chain of Phospholipid hydroperoxide glutathione peroxidase GPX4 (Homo sapiens) (P36969 whole entry, looked up): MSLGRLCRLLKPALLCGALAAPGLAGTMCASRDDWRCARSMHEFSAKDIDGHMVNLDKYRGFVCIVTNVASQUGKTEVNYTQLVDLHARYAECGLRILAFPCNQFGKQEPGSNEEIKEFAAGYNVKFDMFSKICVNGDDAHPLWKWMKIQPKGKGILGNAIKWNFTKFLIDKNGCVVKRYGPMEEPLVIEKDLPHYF
Chain of Parathyroid hormone/parathyroid hormone-related peptide receptor (Homo sapiens) (Q03431 whole entry, looked up): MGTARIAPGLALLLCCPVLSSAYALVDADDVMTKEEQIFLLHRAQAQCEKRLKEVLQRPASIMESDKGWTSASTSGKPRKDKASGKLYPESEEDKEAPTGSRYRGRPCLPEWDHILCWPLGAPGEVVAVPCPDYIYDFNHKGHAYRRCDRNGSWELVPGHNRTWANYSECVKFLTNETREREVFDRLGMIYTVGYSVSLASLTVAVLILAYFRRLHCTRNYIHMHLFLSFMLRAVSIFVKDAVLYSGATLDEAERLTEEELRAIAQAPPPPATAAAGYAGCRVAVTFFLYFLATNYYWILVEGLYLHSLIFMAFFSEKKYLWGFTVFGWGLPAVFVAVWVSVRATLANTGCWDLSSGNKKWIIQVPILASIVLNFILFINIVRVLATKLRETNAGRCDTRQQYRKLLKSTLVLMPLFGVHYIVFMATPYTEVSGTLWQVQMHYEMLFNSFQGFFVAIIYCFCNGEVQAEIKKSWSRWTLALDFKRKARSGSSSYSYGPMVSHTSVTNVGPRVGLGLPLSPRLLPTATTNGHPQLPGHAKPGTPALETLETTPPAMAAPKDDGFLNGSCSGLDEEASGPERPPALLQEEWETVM

Take `Cc1cccc(/C=C/c2ccccc2)n1`: in [1], the max response is 6.48%. Besides, the Potency result in [2], in [6], in assay [8], in assay [9], in [12] and in assay [15] was “inactive” in each case. In addition, the Potency entry in assay [17], in assay [18] and in assay [19] was “inactive” each time. Also, the call in assay [3], in assay [4], in assay [5], in [7], in assay [10] and in assay [11] was inactive. For the same compound, the compound was classed as inactive in [13] and in assay [14]. In addition, the Potency in [16] is 27.4 µM (active).

These data come from PubChem BioAssay (NCATS).
